# Measurements published in PubChem BioAssay AID1345085 (National Center for Advancing Translational Sciences (NCATS), 2018).
# Records with an inconclusive call do not appear. Values without a mark were called inactive. The source made the active and inactive calls. Calls come from the whole dose curve; as a rule, active = well fitted cell-killing curve with a large enough effect; inconclusive = small, poorly fitted or top-dose-only effect, or effect the other way; inactive = no such curve, though single readings can be large or run the other way. *1 amine or outer side, *2 acyl side, *3 side chain or, on linkers, in order; H or OH if unused. Where a SMILES comes first, the peptide text is derived from it. Bridges are numbered along the chain shown (N, C = ends). Roman numbers before positions name the chains, in order. [ ]: non-standard residue; d: D form. Actinocin(9to1) = Cc1c2oc3c(C)ccc(C(=O)[*:1])c3nc-2c(C(=O)[*:2])c(N)c1=O; NMeV = CN[C@H](C(=O)O)C(C)C; Sar = CNCC(=O)O
# Tested on: C33A
# Experiment: Confirmatory qHTS for gynecologic anti-cancer compounds from libraries of approved drugs and bioactive compounds; note: nearly all actives have a fitted effect of over 55% in size
# Conditions: gynecologic cancer cell panel viability, ATPlite luminescence, 48 h; series mostly up to 57.6 µM; activity change, negative = viability loss: at the top concentration
# Summary of the method: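 Seeding 1,000 cells per well preceded overnight (16 h) attachment, after which 48 h drug treatment across 57.5 uM–0.977 nM (11 points) was applied. Remaining cellular ATP, detected by ATPlite luminescence, defined IC50.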
# % is set by controls: 0 for no effect and ±100 for the full control effect; potency is the fitted concentration of half-maximal effect.
Structure (SMILES),Potency,"activity change, negative = viability loss"
Nc1ccccc1NC(=O)c1ccc(CNC(=O)OCc2cccnc2)cc1,5.44 µM (active),
CC1=C(/C=C/C(C)=C/C=C/C(C)=C/C(=O)Nc2ccc(O)cc2)C(C)(C)CCC1,3.85 µM (active),
c1nc2nc(Nc3ccc(N4CCOCC4)cc3)nc(NC3CCCCC3)c2[nH]1,,-6.39% [at 19.5 µM]
CN(C)CCC(CSc1ccccc1)Nc1ccc(S(=O)(=O)NC(=O)c2ccc(N3CCN(Cc4ccccc4-c4ccc(Cl)cc4)CC3)cc2)cc1[N+](=O)[O-] (stereo unspecified),,5.88%
CO[C@@]12[C@H](COC(N)=O)C3=C(C(=O)C(C)=C(N)C3=O)N1C[C@@H]1N[C@@H]12,,-5.23%
Cn1cnc2c(F)c(Nc3ccc(Br)cc3Cl)c(C(=O)NOCCO)cc21,,-14.7%
Nc1cccc(-c2cc3c(Oc4cccc(O)c4)ncnc3[nH]2)c1,,-12.5%
COc1cc2c(Oc3ccc(-c4cnc(Nc5ccc(F)cc5)n(C)c4=O)cc3F)ccnc2cc1OCCCN1CCOCC1,,-4.7%
Cc1ccc(C(=O)Nc2ccc(CN3CCN(C)CC3)c(C(F)(F)F)c2)cc1C#Cc1cnc2cccnn12,19.3 µM (active),
CN1C(=O)C(Cc2c[nH]c3ccccc23)NC1=S (stereo unspecified),,12.4% [at 19.5 µM]
CN(C)/N=N/c1nc[nH]c1C(N)=O,,0.0357%
CS(=O)(=O)c1ccc(-c2cnc(N)c(C(=O)Nc3ccccc3)n2)cc1,,-5.61%
CN(C)c1ccc2nc3ccc(=[N+](C)C)cc-3sc2c1,21.7 µM (active),
COc1cc2nccc(Oc3ccc(NC(=O)C4(C(=O)Nc5ccc(F)cc5)CC4)cc3)c2cc1OC,15.3 µM (active),
"Cc1c2oc3c(C)ccc(C(=O)N[C@@H]4C(=O)N[C@H](C(C)C)C(=O)N5CCC[C@H]5C(=O)N(C)CC(=O)N(C)[C@@H](C(C)C)C(=O)O[C@@H]4C)c3nc-2c(C(=O)N[C@@H]2C(=O)N[C@H](C(C)C)C(=O)N3CCC[C@H]3C(=O)N(C)CC(=O)N(C)[C@@H](C(C)C)C(=O)O[C@@H]2C)c(N)c1=O (I: T[dV]P[Sar][NMeV] / II: T[dV]P[Sar][NMeV]; ester I:1-I:C, II:1-II:C; linker I:N-II:N via Actinocin(9to1))",0.385 µM (active),
Fc1cc(-c2cccc3ncc(-c4cnn(C5CCNCC5)c4)nc23)cc(F)c1CN1CCOCC1,24.3 µM (active),

Structure (SMILES),Potency,"activity change, negative = viability loss"
Cc1cc(Nc2nc(N[C@@H](C)c3ncc(F)cn3)ncc2Cl)n[nH]1,,6.99%
CCc1cccc(CC)c1NC(=O)N1Cc2[nH]nc(NC(=O)c3ccc(N4CCN(C)CC4)cc3)c2C1,,8.99%
Cc1ccc(C(=O)N(CCCN)C(c2nc3cc(Cl)ccc3c(=O)n2Cc2ccccc2)C(C)C)cc1 (stereo unspecified),0.485 µM (active),
CN(C)CC/C=C1\c2ccccc2COc2ccccc21,,8.58%
Cc1cc(Nc2cc(N3CCN(C)CC3)nc(/C=C/c3ccccc3)n2)n[nH]1,21.7 µM (active),
Cn1cc(-c2ccc3ncc(Cc4ccc5ncccc5c4)n3n2)cn1,,-11.7%
Cc1csc(NC(=O)c2sc3nc4c(c(C(F)(F)F)c3c2N)CCC4)n1,1.93 µM (active),
COc1ccc2cc3[n+](cc2c1OC)CCc1cc2c(cc1-3)OCO2,,-16%
Cc1cc(C2CCCCC2)n(O)c(=O)c1,7.03 µM (active),
COc1cccc2c1C(=O)c1c(O)c3c(c(O)c1C2=O)C[C@@](O)(C(=O)CO)C[C@@H]3O[C@H]1C[C@H](N)[C@H](O)[C@H](C)O1,1.22 µM (active),
Cc1ccc(C(=O)N(CCCN)C(c2oc3cc(Cl)ccc3c(=O)c2Cc2ccccc2)C(C)C)cc1 (stereo unspecified),0.769 µM (active),
COc1ccc2c(c1)c(CC(=O)O)c(C)n2C(=O)c1ccc(Cl)cc1,,20.9%
O=C1c2c(O)ccc(O)c2C(=O)c2c(NCCNCCO)ccc(NCCNCCO)c21,0.306 µM (active),
C[C@]12CCC(=O)C=C1[C@@H]1C[C@@H]1[C@H]1[C@@H]3[C@@H]4C[C@@H]4[C@@]4(CCC(=O)O4)[C@@]3(C)CC[C@@H]12,,-12.5%
C[C@@H](Oc1cc(-c2cnn(C3CCNCC3)c2)cnc1N)c1c(Cl)ccc(F)c1Cl,24.3 µM (active),
